Bioassay records deposited in PubChem BioAssay by several laboratories.
BoNT A protease: blocks Botulinum neurotoxin A light chain protease. AID 588499. hit rate 0.17% among 360,000. multiplex microsphere protease substrate cleavage, flow cytometry. inhibition, % at 10 µM
BoNT F protease: BoNT F light chain protease inhibition. AID 588497. inhibition, % at 10 µM. hit rate 0.22% among 360,000. Multiplex microsphere protease cleavage assay, flow cytometry; in the data active = inhibition above about 35%, passing the limit was not always enough; inconclusive = no clear call, values can overlap the other calls
Autofluor counter: flagged as autofluorescent in microsphere protease counterscreen | compound autofluorescence counterscreen, microsphere flow cytometry; stronger effect = higher value | AID 624483 | fluorescence intensity (no concentration beside the values) | hit rate 3.1% among 360,000; in the data active = fluorescence intensity above about 16000; inconclusive = no clear call, values can overlap the other calls
MazEF act: MazEF (E. coli) toxin RNase activation | activation, % at 20 µM | FAM/BHQ RNA-DNA oligo cleavage fluorescence, 5 h | hit rate 0.32% among 350,000 | P0AE70; in the data active = activation above about 50%
Target sequence (P0AE70 whole entry, looked up): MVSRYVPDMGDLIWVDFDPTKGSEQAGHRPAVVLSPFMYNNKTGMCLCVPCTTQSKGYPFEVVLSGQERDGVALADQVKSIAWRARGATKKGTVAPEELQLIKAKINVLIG
Anthrax LF inh2: anthrax lethal factor protease inhibition. P15917. multiplex microsphere protease cleavage assay, LF. inhibition, % at 10 µM. hit rate 0.12% among 360,000
Numbers stand for hits; i = inactive; ? = inconclusive; nt = no result shown. Shown are actives, neighbours in structure and some others; about 3.6% of the full set was active somewhere. Cut-off read from the data, not from the text of the source, unless noted: active = inhibition above about 30%; inconclusive = no clear call, values can overlap the other calls; inactive = below that.

SMILES | BoNT A protease | BoNT F protease | Autofluor counter | MazEF act | Anthrax LF inh2
CCOc1ncccc1C(=O)OCC(=O)c1cc(OC)c(OC)c(OC)c1 | i | i | i | i | i
Cc1sc2nc(SCC(=O)NCCOCCO)nc(N)c2c1C | i | i | i | i | i
CCSc1nc2c(c(=O)[nH]c(=O)n2C)n1CC(O)COc1ccccc1C (stereo not given) | i | i | 20886 | i | i
O=[N+]([O-])c1ccccc1OCCCn1cnc2ccccc21 | i | i | i | i | i
Cc1cc(NC(=O)c2cnn3c(C(F)(F)F)cc(-c4ccc(Br)cc4)nc23)no1 | i | i | 23282 | i | i
COC(=O)[C@H]1C[C@@]2(O)CN(S(=O)(=O)c3ccc(C)cc3)C[C@@]2(OC(=O)Nc2cccs2)C[C@H]1C(=O)OC | i | i | i | i | i
COc1cccc(CN(C)C(=O)c2cccc(S(=O)(=O)NCc3ccccc3)c2)c1OC | i | i | ? | i | i
CCOC(=O)c1c(C)c(C(=O)OCC)n(C)c1C | i | i | i | i | i
COCCn1c(SCc2nc3ccccc3c(=O)[nH]2)nnc1-c1ccncc1 | ? | i | 16786 | i | i
O=[N+]([O-])c1cccc(S(=O)(=O)N2CCC(c3nc(-c4ccncc4)no3)CC2)c1 | i | i | i | i | i
CSc1nc(-c2ccccc2)ccc1C(N)=O | ? | i | 21978 | i | i
CC(C)CC(=O)N1CCC(O)(CS(=O)(=O)Cc2ccc(Cl)cc2)CC1 | i | i | i | i | i
Cc1cc(NS(=O)(=O)c2ccc(NC(=O)c3ccco3)cc2)nc(C)n1 | i | i | 21969 | i | i
O=C(c1ccco1)n1nc(-c2ccco2)nc1SCc1ccccc1 | i | i | 21774 | i | i
Cn1c(SCc2cccc(Cl)c2)nc(C(F)(F)F)cc1=O | i | i | 18749 | i | i
CN(C)P(=O)(Nc1cccc2ccccc12)Nc1cccc2ccccc12 | i | i | i | i | i
CC(C)c1ccc(-n2cccc2/C=C2/C(=N)N3C=CSC3=NC2=O)cc1 | i | i | i | i | i
COC(=O)c1c2c(nc3ccccc13)CCC2 | i | i | ? | i | i
Cc1ccc(C)c(S(=O)(=O)NCC(=O)N2CCCC2)c1 | i | ? | i | i | i
O=C1c2ccccc2C(=O)N1CCc1csc(NNc2nc(CCN3C(=O)c4ccccc4C3=O)cs2)n1 | i | i | i | i | i
COc1cccc(NC(=O)CN(C)S(=O)(=O)c2ccc3c(c2)n(C)c(=O)c(=O)n3C)c1 | i | i | i | i | i
c1nc2sc3c(c2c2nnnn12)CCC3 | i | i | 23437 | i | i
CC(=O)N1CCc2cc(S(=O)(=O)CCC(=O)N3CCN(c4cc(C)ccc4C)CC3)ccc21 | i | i | i | i | i
CCOC(=O)NC(Nc1nnc(C)s1)(C(=O)OCC)C(F)(F)F (stereo not given) | i | i | i | i | i
CCC(=O)Nc1cc(Cl)ccc1C(=O)O | ? | i | 19235 | i | i
SMILES | BoNT A protease | BoNT F protease | Autofluor counter | MazEF act | Anthrax LF inh2
CCOC(=O)CC1=C(C(=O)OCC)C2(C(=O)Nc3ccccc32)C(C#N)=C(N)O1 (stereo not given) | i | i | i | i | i
CCOC(=O)[C@H]1[C@H]2COc3ccccc3[C@@H]2N2C(=O)CN(Cc3ccc(C)cc3)C(=O)[C@@]12C | i | i | i | 542 | i
CC(=NNC(=S)N1CC2CCC(CC2)C1)c1cccc(C)n1 | i | 45 | i | i | i
CCCCN(CC)c1nc(N)c(C#N)c(CC#N)c1C#N | i | i | i | i | i
COc1cccc(N2CC(C(=O)Oc3ccc4ccccc4c3)CC2=O)c1 (stereo not given) | i | i | i | i | i
Cc1ccc(OC(=O)NC2CCS(=O)(=O)C2)cc1C (stereo not given) | i | i | 23723 | i | i
O=C(CCNC(=O)c1ccc([N+](=O)[O-])cc1)Nc1ccccc1N1CCCCC1 | i | i | i | i | i
Cc1ccc(NC(=O)/C(C#N)=C(\N)C(Cl)(Cl)Cl)nc1 | i | i | i | 164.8 | i
O=P(Cc1ccccn1)(c1ccccc1)c1ccccc1 | i | i | 24061 | i | i
O=C(CCS(=O)(=O)c1ccc(Br)cc1)N1CCN(c2ccc(Cl)cc2)CC1 | i | i | 20319 | i | i
CN(C)C1CN(Cc2cn(Cc3cccc(C(F)(F)F)c3)nn2)S(=O)(=O)C1 (stereo not given) | i | i | i | nt | i
COc1ccc(C(=O)c2cn[nH]c2-c2cc(Cl)ccc2O)cc1 | i | i | 16806 | i | i
CC1CCC(NC(=O)c2nn(C)c(=O)c3ccccc23)CC1 (stereo not given) | i | i | i | i | i
CCC(=O)N1CCC1(C)C(=O)Nc1ccc(F)cc1 (stereo not given) | i | i | i | nt | i
Cc1cc(N2CCOCC2)nc2ccc(NC(=O)CCC(=O)N3CCC(C)CC3)cc12 | i | i | 19171 | i | i
CCOc1ccccc1NC(=O)c1cccc2ccccc12 | nt | nt | nt | i | nt
Cc1cc(C)nc(SCC(=O)Nc2ccc(S(=O)(=O)NCCO)cc2)n1 | i | i | 23188 | i | i
O=C(c1cc(-c2ccccc2)nc2ccccc12)N1N=C(C(F)F)CC1(O)C(F)F (stereo not given) | i | i | 26128 | i | i
CCOc1ccc(OCc2cccc(C(=O)O)c2)cc1 | i | i | 22901 | i | i
CC(C)Oc1ccc(C2c3c(oc4ccccc4c3=O)C(=O)N2CCCN2CCOCC2)cc1 (stereo not given) | ? | i | 24300 | i | i
Cc1cccc(CC(=O)NCCS(=O)(=O)N2CCN(c3ccccc3)CC2)c1 | i | i | i | i | i
CCn1c(CCn2ccnc2C)n[nH]c1=S | ? | i | 18972 | i | i
O=C(O)C1CC=CCC1C(=O)NCc1ccccc1 (stereo not given) | i | i | 22945 | i | i
Cc1cccc(C)c1NC(=S)N/N=C/c1ccc(OCCC(C)C)cc1 | i | i | 20711 | i | i
CN(C)c1nc(Cl)cc(N2CCOCC2)n1 | i | i | 22938 | i | i
SMILES | BoNT A protease | BoNT F protease | Autofluor counter | MazEF act | Anthrax LF inh2
Cn1nc(CC(=O)NC2CCCCC2)c2ccccc2c1=O | i | i | 23933 | i | i
CC1(C(=O)NS(=O)(=O)c2cccc(Cl)c2)CCN1C(=O)c1ccccc1 (stereo not given) | i | i | i | nt | i
Brc1ccc2nc(C3CCCCC3)c(CC3CCCCC3)n2c1 | i | i | i | nt | i
CCn1c(CC(C)C)n[nH]c1=S | i | i | i | i | i
COc1ccc(F)cc1S(=O)(=O)N1CCN(c2ccccn2)CC1 | i | ? | i | i | i
CCN(CC)C(=O)CSc1nnc(-c2ccncc2)n1N | i | i | 16267 | i | i
COc1ccc(S(=O)(=O)N2CCC3(CC2)OCCN3S(=O)(=O)c2ccc(C)cc2)cc1OC | i | i | ? | i | ?
Cc1ccc(S(=O)(=O)N2CCN(C(=O)CC(C)C)CC2)cc1 | i | i | i | i | i
CC1CCN(S(=O)(=O)c2ccc3c(c2)c(=O)c(C(=O)NC2CCCC2)cn3C)CC1 | ? | i | 20721 | i | i
O=C(CCC1CCCCC1)Nc1ccccc1O | i | i | 16345 | i | i
N#CCc1c(C#N)c(N)nc(N2CCN(c3ccc(F)cc3)CC2)c1C#N | i | i | i | i | i
COc1ccc(CN(CC(=O)NCc2ccccc2)C(=O)CCC(=O)Nc2ccccn2)cc1 | i | i | i | i | i
